# From article PMC4336329 (PLoS ONE, 2015)
# Out of some 310,000 compounds screened, about 14,000 (4.5%) showed an effect of 50% or more. Effects have a minus sign here. What follows is part of a selection rich in strong results, with near analogues and random picks from the rest.
# Molecular target: human ether-à-go-go-related gene (hERG) potassium channel (human, UniProt Q12809)
# Assay: primary screen, population patch clamp on CHO cells stably expressing hERG; higher = less effect of the substance
# 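Further: peak tail current of the secondary pulse compared with the same well before compound.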
# Sequence of human ether-à-go-go-related gene (hERG) potassium channel (Q12809 whole entry, looked up): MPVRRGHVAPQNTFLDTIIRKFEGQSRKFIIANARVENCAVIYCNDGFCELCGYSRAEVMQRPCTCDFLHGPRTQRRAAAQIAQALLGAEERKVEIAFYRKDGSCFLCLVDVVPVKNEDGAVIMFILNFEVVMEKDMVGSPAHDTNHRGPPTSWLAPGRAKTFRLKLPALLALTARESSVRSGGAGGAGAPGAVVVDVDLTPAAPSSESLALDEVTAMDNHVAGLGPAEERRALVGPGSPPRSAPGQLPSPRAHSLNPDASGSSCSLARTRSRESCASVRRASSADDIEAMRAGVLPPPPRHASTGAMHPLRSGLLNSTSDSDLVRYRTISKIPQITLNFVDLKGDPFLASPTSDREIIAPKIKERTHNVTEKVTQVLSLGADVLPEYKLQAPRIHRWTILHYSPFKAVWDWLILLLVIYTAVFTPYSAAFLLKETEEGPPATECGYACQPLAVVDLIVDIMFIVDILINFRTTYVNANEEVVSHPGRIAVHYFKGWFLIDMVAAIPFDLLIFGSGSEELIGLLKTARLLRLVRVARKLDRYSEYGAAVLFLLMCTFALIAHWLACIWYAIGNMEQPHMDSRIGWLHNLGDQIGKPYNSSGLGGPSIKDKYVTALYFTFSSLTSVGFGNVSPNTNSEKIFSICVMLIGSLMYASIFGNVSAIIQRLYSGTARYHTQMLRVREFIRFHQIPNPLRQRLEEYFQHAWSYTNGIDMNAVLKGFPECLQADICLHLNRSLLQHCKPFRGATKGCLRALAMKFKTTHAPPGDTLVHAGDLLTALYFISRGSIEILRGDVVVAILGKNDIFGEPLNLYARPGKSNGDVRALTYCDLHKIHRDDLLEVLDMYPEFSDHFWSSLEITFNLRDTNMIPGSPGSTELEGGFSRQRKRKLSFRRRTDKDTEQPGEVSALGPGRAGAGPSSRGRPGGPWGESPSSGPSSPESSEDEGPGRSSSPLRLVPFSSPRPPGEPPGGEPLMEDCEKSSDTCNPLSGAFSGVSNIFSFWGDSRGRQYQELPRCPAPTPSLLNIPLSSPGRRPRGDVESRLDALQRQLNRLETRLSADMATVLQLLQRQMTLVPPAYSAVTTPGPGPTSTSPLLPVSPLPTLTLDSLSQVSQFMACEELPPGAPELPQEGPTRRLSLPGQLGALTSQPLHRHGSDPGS
row,Compound,"hERG current change (%, negative = inhibition) at 10uM"
1,O=C(Nc1ccccc1N1CCCC1)C1CCN(C(=O)c2ccc(Cl)cc2)CC1,-59.8%
2,CCCCCCOC(=O)C(C#N)c1nc2ccccc2nc1N1CCOCC1 (stereo not drawn),1.23%
3,COCCn1c(SCC(=O)Nc2cccnc2Cl)nc2ccccc2c1=O,4.53%
4,O=C(CN(Cc1ccco1)C(=O)c1ccc(N2CCCC2=O)cc1)Nc1ccccc1C(F)(F)F,-46.3%
5,CC(=O)c1ccc(OCCNS(=O)(=O)c2ccc(-n3cnnn3)c(C)c2)cc1,-2.88%
6,Cn1c2ccccc2c(=O)c2c(=O)n(C3CCCCC3)c(-c3ccco3)nc21,-53.9%
7,N#CCCN(CC(=O)O)S(=O)(=O)c1ccccc1,5.74%
8,O=C(NCc1ccco1)C1CCN(c2nc3ccccc3n2Cc2ccccc2F)CC1,-66.2%
9,O=C(N/N=C\c1ccc(F)cc1)c1ccc(Cn2cc(Br)c([N+](=O)[O-])n2)o1,-59.9%
10,CN1Cc2c(N3CCOCC3)nc(SCCC#N)c(C#N)c2CC1(C)C,-2.45%
11,O=C(c1ccc(Br)s1)N1CCN(c2ncccn2)CC1,-20.3%
12,COc1ccc(C(=O)CNc2ccccc2CO)cc1,22.8%
13,O=C(CCC(=O)N1CCOc2ccccc21)NC1CCCCCC1,-20.8%
14,CC(C)C(=O)NC(=S)Nc1sc2c(c1C(N)=O)CCCC2,13.5%
15,CCN(C(=O)CSc1nc(-c2cccs2)nc2ccccc12)C1CCS(=O)(=O)C1 (stereo not drawn),-95.6%
16,CCOC(=O)N1CCC(Nc2c(N3CCN(c4cc(Cl)ccc4C)CC3)c(=O)c2=O)CC1,-80.4%
17,Cc1ccc2c(c1)nnn2C1CCN(C(=O)C2CCCCC2)CC1,-31.3%
18,O=C(O)C(=O)O.c1ccc(-c2ccc(OCCCNC3CCCC3)cc2)cc1,-86.1%
19,COc1ccc(N2CCN(C(=O)COC(=O)Cc3ccc(F)cc3)CC2)cc1,-20%
20,CCn1c(COc2ccccc2C)nnc1SCC(=O)OC,-9.68%
21,O=C(CCNS(=O)(=O)c1ccc(Cl)cc1)N1CCOCC1,22.4%
22,Cc1cc2c(C)nc(N/N=C/c3ccccc3)nc2o1,-27.6%
23,CCN1CCN(CC(O)COc2ccc3c(c2)CCC3)CC1.Cl (stereo not drawn),5.59%

row,Compound,"hERG current change (%, negative = inhibition) at 10uM"
1,CN(CC(=O)NC1CCN(Cc2ccccc2)CC1)S(=O)(=O)c1ccc(Br)s1,-18%
2,O=C(Cc1ccc(S(=O)(=O)N2CCOCC2)s1)OCc1ccc(Cl)cc1,-20.1%
3,COC(=O)C(CSCc1ccccc1)NC(=O)CSc1nc(C)cc(=O)[nH]1 (stereo not drawn),18.4%
4,COc1ccc(C(=O)NNC(=O)C(=O)N2CCCCC2)cc1OC,59.5%
5,Cc1ccc2oc(C(=O)N(Cc3ccc(N(C)C)cc3)CC3CCCO3)c(C)c2c1 (stereo not drawn),-14.8%
6,COc1ccc(C(CCNC(C)c2ccccc2)c2ccc(F)cc2)cc1 (stereo not drawn),-54.6%
7,N#CSc1ccc2oc(C3=NCCN3)cc2c1,0.521%
8,Cc1c(C)n(C)c2ccc(C(=O)NCCCN3CCOCC3)cc12,10.8%
9,Cc1ccccc1-c1nc(CN2CCC(C(=O)NCCCN3CCCC3)CC2)c(C)o1,14.4%
10,Brc1ccc2c(c1)C(OC1CN3CCC1CC3)c1ccccc1CS2.O=C(O)/C=C\C(=O)O (stereo not drawn),-71.4%
11,CCOC(=O)c1ccc(NC(=O)CN2CCN(c3ccccc3)CC2)cc1,5.34%
12,CCNC(=S)N1CCN(c2nc(CC)nc3sc4c(c23)CCCC4)CC1,-15.4%
13,COc1ccc(N2CCN(C(=O)c3cc([N+](=O)[O-])ccc3N3CCN(CCO)CC3)CC2)cc1,-24.6%
14,Cc1ccc(C2CC(c3cccs3)=NN2C(=O)CSc2nc(=O)n3ccc(C)cc3n2)cc1 (stereo not drawn),-46.3%
15,COc1ccc(C(=O)Nc2cccc3ccccc23)cc1,1.02%
16,O=C(c1cccs1)N1CCCC(c2nc3c(nnn3Cc3cccc(Cl)c3)c(=O)[nH]2)C1 (stereo not drawn),-36.6%
17,COc1cc(/C=C/c2nc(N)nc(-c3ccccc3O)n2)cc(OC)c1OC,-3.86%
18,Clc1ccc(-c2cc(-c3nnc4n3CCCCC4)c3ccccc3n2)cc1,-42.1%
19,Cc1c(Nc2nc3ccccc3nc2NS(=O)(=O)c2cccc(Cl)c2)c(=O)n(-c2ccccc2)n1C,-2.18%
20,COc1ccccc1Nc1nc(N)nc(CN(C)C2CCCCC2)n1,-35.8%
21,CN(C)/C=C/C(=O)c1ncc(C(F)(F)F)cc1Cl,8.95%
22,C#Cc1ccc([C@@H]2C=C(C(=O)N3CCN(Cc4ccc5c(c4)OCO5)CC3)O[C@H](OCCCCO)C2)cc1,-64.1%
